Measurements: the supplement of paper PMC8285479
Counter-ions that a name gives are not always drawn. ± gives the standard deviation of the averaged measurements. Whole data set: some 1,900 compounds, median “normalised cell viability (NPI; 0 = phenylarsine oxide control, 1 = DMSO control)” near 1, cut for the lowest 2% near 0.039. For the sample, the lowest values were picked, then their nearest neighbours and some compounds at random.

Test system: NCI-H1944
Assay: normalised cell viability (NPI; 0 = phenylarsine oxide control, 1 = DMSO control) (fraction of DMSO control); NCI-H1944 is a non-small cell lung cancer line; higher = more viable cells (less compound toxicity)
Conditions: 6 days
[1] = glucocorticoid arm: hydrocortisone 2.75 uM co-treatment, compound 1 µM
[2] = glucocorticoid arm: hydrocortisone 2.75 uM co-treatment, compound 5 µM
[3] = glucocorticoid arm: hydrocortisone 2.75 uM pre-treated 2 days and continued, compound 1 µM
[4] = glucocorticoid arm: hydrocortisone 2.75 uM pre-treated 2 days and continued, compound 5 µM
[5] = glucocorticoid arm: vehicle, compound 1 µM
[6] = glucocorticoid arm: vehicle, compound 5 µM
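Note: CTB read-out in 384-well plates, triplicate wells, NPI normalised per plate against 1 µM phenylarsine oxide (0) and 0.1% DMSO (1) controls.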

SMILES	normalised cell viability [1]	normalised cell viability [2]	normalised cell viability [3]	normalised cell viability [4]	normalised cell viability [5]	normalised cell viability [6]
CC(C)C(=O)Oc1ccc(CO)cc1[C@H](CCN(C(C)C)C(C)C)c1ccccc1 [Fesoterodine Fumarate]	1.002 ± 0.0076	0.966 ± 0.019	1 ± 0.025	0.984 ± 0.04	1.001 ± 0.009	1 ± 0.016
NCCC1CCCC(CCN)N1 (stereo not given) [MDL 26,630 trihydrochloride]	0.9937 ± 0.0075	0.981 ± 0.021	0.9927 ± 0.0075	1.04 ± 0.11	0.9923 ± 0.0042	1 ± 0.011
NC1(C(=O)O)CCCCC1 [1-Amino-1-cyclohexanecarboxylic acid hydrochloride]	0.998 ± 0.011	0.9907 ± 0.0081	0.9927 ± 0.0049	0.991 ± 0.013	0.9913 ± 0.009	0.999 ± 0.011
N#C/C(=C/c1ccc(O)c(O)c1)C(=O)N1CCc2ccccc21 [Tyrphostin AG 528]	0.993 ± 0.0089	0.987 ± 0.032	1.02 ± 0.031	0.9767 ± 0.0095	1.003 ± 0.0058	1.02 ± 0.01
NCC(=O)CCC(=O)O [Aminolevulinic acid hydrochloride; Aminolevulinic acid]	1.04 ± 0.021	0.0671 ± 0.0064	1.023 ± 0.0058	0.486 ± 0.037	1.001 ± 0.0081	0.00332 ± 0.0013
NCCCCCC(=O)O [6-Aminohexanoic acid]	0.9763 ± 0.0095	0.972 ± 0.022	1 ± 0.011	0.971 ± 0.041	0.99 ± 0.019	0.9787 ± 0.0067
NCCCCC(=O)O [5-Aminovaleric acid hydrochloride]	0.9807 ± 0.0096	0.99533 ± 0.00058	0.9797 ± 0.0035	0.9945 ± 0.00071	0.992 ± 0.0066	0.9927 ± 0.0032
[Cl-].[Li+] [Lithium Chloride]	1.007 ± 0.0058	0.998 ± 0.013	1.01 ± 0.013	1.01 ± 0.018	1.01	1.002 ± 0.0072
C[C@]12CC[C@@H]3c4ccc(O)cc4CC[C@H]3[C@@H]1CC[C@@H]2O [beta-Estradiol]	0.9927 ± 0.005	0.954 ± 0.022	0.9937 ± 0.0055	0.962 ± 0.028	0.9753 ± 0.0031	0.9807 ± 0.0032
C[C@]12CC[C@@H]3c4ccc(O)cc4CC[C@H]3[C@@H]1C[C@@H](O)[C@@H]2O [Estriol]	1.02 ± 0.011	1.01 ± 0.014	1.01 ± 0.01	1.02 ± 0.021	1.007 ± 0.0058	1.01 ± 0.011
CNC(=O)[C@H]1O[C@@H](n2cnc3c(NCc4ccc(N)cc4)ncnc32)[C@H](O)[C@@H]1O	1.01 ± 0.012	0.9953 ± 0.0081	0.997 ± 0.003	1	0.9873 ± 0.0091	1.001 ± 0.0085
C[C@@H](Oc1ccc(Oc2cnc3ccc(Cl)cc3n2)cc1)C(=O)O	1.004 ± 0.0098	0.88 ± 0.023	0.858 ± 0.29	1.05 ± 0.015	1.027 ± 0.0058	0.522 ± 0.054
CNCC[C@@H](Oc1ccc(C(F)(F)F)cc1)c1ccccc1 [R-(-)-Fluoxetine hydrochloride]	0.999 ± 0.011	0.92 ± 0.014	1.013 ± 0.0058	1.02 ± 0.029	0.995 ± 0.0036	0.9947 ± 0.005
N#Cc1ccc2[nH]c(O)c(-c3ccc(CN4CCOCC4)cn3)c2c1	1.11 ± 0.021	1.24 ± 0.021	1.053 ± 0.0058	1.11 ± 0.023	1.02 ± 0.011	1.05 ± 0.015
CN1CC2c3ccccc3Oc3ccc(Cl)cc3C2C1 (stereo not given) [Asenapine]	1.002 ± 0.0072	1.02 ± 0.024	1.01 ± 0.011	1.01 ± 0.028	0.995 ± 0.0087	1 ± 0.0092
CN(C)CCC(c1ccc(Br)cc1)c1ccccn1 (racemic) [(±)-Brompheniramine maleate]	1.001 ± 0.0081	1.03 ± 0.017	1.013 ± 0.0058	1.04 ± 0.014	1.013 ± 0.0058	1.02 ± 0.01
CC(C)C[C@H](NP(=O)(O)O[C@H]1O[C@H](C)[C@@H](O)[C@H](O)[C@@H]1O)C(=O)N[C@@H](Cc1c[nH]c2ccccc12)C(=O)O [Phosphoramidon disodium]	0.9937 ± 0.0061	1.01 ± 0.02	1.01 ± 0.016	0.999 ± 0.011	0.991 ± 0.0044	0.9847 ± 0.0081
S=C(S)OC1CC2CC1C1CCCC21 [D-609 potassium]	1.02 ± 0.01	1.03 ± 0.017	1.04 ± 0.02	1.04 ± 0.01	1.03 ± 0.011	1.03
Cn1c(=O)c2nc[nH]c2n(C)c1=O [Theophylline]	1.001 ± 0.0085	1.01 ± 0.01	1.02 ± 0.021	0.9943 ± 0.0049	0.99 ± 0.0087	0.9907 ± 0.0038
O=C1OC(=O)[C@H]2[C@@H]1[C@@H]1CC[C@H]2O1 [Norcantharidin]	1.007 ± 0.0058	1.03 ± 0.02	1.02 ± 0.011	0.924 ± 0.23	0.9903 ± 0.0011	1 ± 0.022
Cc1ccc(-n2nc(C(C)(C)C)cc2NC(=O)Nc2ccc(OCCN3CCOCC3)c3ccccc23)cc1 [BIRB 796 (Doramapimod)]	0.806 ± 0.012	0.826 ± 0.03	0.775 ± 0.019	0.816 ± 0.034	0.995 ± 0.005	1.017 ± 0.0058
O=C(OCCN1CCOCC1)C1(c2ccccc2)CCCCC1	1.01 ± 0.011	1.03 ± 0.088	1.02 ± 0.015	0.891 ± 0.21	1.017 ± 0.0058	1.03 ± 0.011
O=C(Cc1ccc(-c2ccc(OCCN3CCOCC3)cc2)cn1)NCc1ccccc1	0.235 ± 0.021	0.258 ± 0.015	0.464 ± 0.041	0.518 ± 0.077	0.0379 ± 0.0028	0.0359 ± 0.0039
CCS(=O)(=O)Nc1ccc2[nH]c(O)c(C(=Nc3ccc(CN4CCCCC4)cc3)c3ccccc3)c2c1 [Hesperadin]	0.435 ± 0.035	0.396 ± 0.068	0.419 ± 0.087	0.51 ± 0.08	0.371 ± 0.08	0.218 ± 0.035
CC(C)C[C@H](NC(=O)[C@H](CCc1ccccc1)NC(=O)CN1CCOCC1)C(=O)N[C@@H](Cc1ccccc1)C(=O)N[C@@H](CC(C)C)C(=O)[C@@]1(C)CO1 [Carfilzomib (PR-171)]	0.0181 ± 0.0047	0.000755 ± 0.00097	0.777 ± 0.051	0.12 ± 0.025	0.0054 ± 0.0013	-0.000926 ± 0.0006
